D1 antagonist: antagonists of human D1 dopamine receptor. actives 3.2% (n = 360,000). HEK293 TREx D1 cells, calcium flux, dopamine EC80; active compounds read low. activity change, negative = inhibition, % at 10 µM. P21728. AID 504652; in the data active = activity change below about -30%; note: % is set by controls: 0 for no effect and ±100 for the full control effect
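After overnight tetracycline induction at 30 C, force-coupled D1 HEK293 cells took up a no-wash calcium dye at room temperature. Compounds were added and monitored 180 s, and the response to EC80 dopamine was then recorded.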
DRD3 agonist: agonists of human D3 dopamine receptor; P35462; actives 0.58% (n = 410,000); AID 652048; max activation, %; D3R DiscoveRx beta-arrestin cells, luminescence, 90 min; in the data active = max activation above about 30%; note: 0% is about no effect
Target sequence (P35462 whole entry, looked up): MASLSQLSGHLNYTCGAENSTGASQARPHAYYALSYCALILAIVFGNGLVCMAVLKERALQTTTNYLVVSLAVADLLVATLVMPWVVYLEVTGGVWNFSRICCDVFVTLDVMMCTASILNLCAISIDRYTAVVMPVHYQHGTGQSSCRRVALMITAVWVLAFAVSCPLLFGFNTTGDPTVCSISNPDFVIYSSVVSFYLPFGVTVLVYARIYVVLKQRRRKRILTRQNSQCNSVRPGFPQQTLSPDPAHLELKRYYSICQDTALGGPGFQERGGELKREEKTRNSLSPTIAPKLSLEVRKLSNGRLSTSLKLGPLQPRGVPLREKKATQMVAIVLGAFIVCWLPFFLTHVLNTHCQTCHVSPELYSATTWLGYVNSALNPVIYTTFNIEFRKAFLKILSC
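Cells at 1500/well, incubated overnight, then treated with pinned compounds (dopamine as control) for 90 min at 37 degrees C. DiscoveRx reagent added for 30 - 60 minutes at room temperature; luminescence read.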
D1 PAM: enhances dopamine response at the human D1 receptor. actives 0.036% (n = 360,000). HEK293 TREx D1 cells, calcium flux, dopamine EC20 potentiation. potentiation, % at 10 µM; in the data active = potentiation above about 30%; note: 0% is about no effect
D1 agonist: human D1 receptor agonism | P21728 | HEK293 T-REx D1 cells, calcium flux, agonist mode | activation, % at 2 µM | actives 1% (n = 360,000) | AID 504660; in the data active = activation above about 30%; note: 0% is about no effect
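Inducible HEK293 T-REx D1 cells, force-coupled to calcium signalling, were plated at 4000 cells/well with tetracycline and held overnight at 30 C. After no-wash calcium dye loading, compound-evoked calcium rise over 180 s flagged agonists.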
D3 antag: D3 dopamine receptor (human) antagonism; P35462; D3R cells, DiscoveRx beta-arrestin luminescence, antagonist mode; active compounds read low; max response, negative = inhibition, %; actives 2.5% (n = 360,000); AID 652054; in the data active = max response below about -50%; note: % is set by controls: 0 for no effect and ±100 for the full control effect
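Cells expressing the human receptor were seeded at 1500 cells/well, incubated overnight at 37 degrees C in 5% CO2, then exposed to library compounds with dopamine controls for 90 minutes at 37 degrees C before luminescent detection.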
* hit, by the source's call; . = no result shown. Shown are actives, neighbours in structure and some others; about 6% of the full set was active somewhere.

SMILES	D1 antagonist	DRD3 agonist	D1 PAM	D1 agonist	D3 antag
O=C(NC1CSCC1OC(=O)c1ccccc1)c1ccccc1 (configuration not stated)	-39*	0	-7	3	8
CCCCC(O)c1ccccc1 (configuration not stated)	.	0	.	.	.
COc1ccc(/C=C\c2onc(C)c2S(=O)(=O)N2CCC(C(=O)Nc3cccc(C)c3C)CC2)cc1	6	6	1	0	.
O=C1CN(C(=O)COc2ccccc2)C(c2ccc(F)cc2)c2cc(Br)ccc2N1 (configuration not stated)	8	2	3	1	.
CC(C)C[C@H]1CN=C(Nc2ccccc2)N1CCc1cccc(F)c1	.	-33	.	.	-1
Cc1ccc2c(CC(=O)Nc3c(C(=O)c4ccc(F)cc4)oc4ccccc34)coc2c1C	-6	-2	1	5	.
COc1cccc(NC(=S)N(CCCN2CCCC(C)C2)Cc2cccs2)c1 (configuration not stated)	-13	-11	-1	3	-80*
Cn1nc(C(F)(F)F)c(-c2ccc(Br)cc2)c1NC(=O)c1ccco1	-2	-10	-8	3	-23
COc1ccccc1OCCCOc1c(C)cc(C)cc1Br	9	4	-6	6	6
CCN(c1ccccc1)S(=O)(=O)c1cccc(C(=O)NCC(c2cccs2)N(C)C)c1 (configuration not stated)	5	-14	1	4	-56*
COc1ccc(CNCCCSc2ncccn2)cc1OC	8	-9	-2	6	-65*
COc1ccc2c(c1)c(CC(=O)OCC(N)=O)c(C)n2C(=O)c1ccc(Cl)cc1	0	1	-4	0	0
COc1ccc(CNC(=S)NC2CCCCC2)cc1	12	4	3	1	-1
CC(C)N1CCc2c(sc(NC(=O)c3ccc(S(=O)(=O)N4CCc5ccccc54)cc3)c2C(N)=O)C1	6	-6	-3	32*	-27
CCC(=O)N1CCc2cc(S(=O)(=O)NCCC(=O)Nc3cc(C)ccc3OC)ccc21	2	4	0	0	.
O=C(Nc1nccs1)c1ccc(N2CCOCC2)c([N+](=O)[O-])c1	-19	-10	1	4	-5
Cc1nn(-c2ccccc2)c2nc(C3CC3)cc(C(=O)Nc3ccccc3F)c12	-6	3	-7	8	.
COc1ccc(C(=O)O)cc1S(N)(=O)=O	17	-12	0	6	-60*
CC(C)C[C@H](NC(=O)[C@H](CCc1ccccc1)NC(=O)CN1CCOCC1)C(=O)N[C@@H](Cc1ccccc1)C(=O)N[C@@H](CC(C)C)C(=O)[C@@]1(C)CO1	.	7	.	.	.
Cc1c(C(=O)NCc2ccccn2)oc2ccc(Br)cc12	36	-2	-7	3	-9
CCc1cccc(NC(=O)Cn2c(-c3ccc(F)cc3)cc(C(C)=O)c2C)c1	-1	2	-9	0	.
Cc1ccc([N+](=O)[O-])cc1NC(=O)CN1CCCCC1	14	-3	-3	-2	-78*
Cc1ccc(C(=O)N/C(=C/c2ccc(N(C)C)cc2)C(=O)NCC2CCCO2)cc1 (configuration not stated)	-6	35*	-4	1	9
O=C1CN(C(=O)COC(=O)c2ccc(Cl)cc2)c2ccccc2N1	-11	6	-2	8	6
Cc1ccc(CS(=O)Cc2ccc(C(=O)NCc3ccccc3Cl)o2)cc1 (configuration not stated)	10	6	8	-1	0
SMILES	D1 antagonist	DRD3 agonist	D1 PAM	D1 agonist	D3 antag
CC(=O)N1CCc2cc(C(=O)CN3CCN(c4ccccc4F)CC3)ccc21	-8	-1	-6	1	-65*
CCCOc1ccc(CC(=O)NNC(=S)Nc2ccccc2)cc1Br	-6	6	0	4	-56*
Cc1ccc(S(=O)(=O)NCCCN2CCCC2)cc1	5	-17	2	1	-53*
Cc1cnc(C(=O)O)c[n+]1[O-]	.	-12	.	.	.
CN1CCN(S(=O)(=O)c2ccc(NC(=S)NC(=O)C3CCCC3)cc2)CC1	-45*	3	-6	0	-16
CCN(c1cccc(C)c1)c1ncnc2c1cnn2-c1cccc(Cl)c1	-12	9	0	-3	.
COCCn1c(SCC(=O)c2c(N)n(C3CC3)c(=O)[nH]c2=O)nc2ccccc21	-41*	0	-4	1	-1
CCOc1ccc(-c2nnc3ccc(SCC(=O)Nc4nc5ccccc5s4)nn23)cc1	8	1	-10	0	3
CN1CCN(C2=Cc3ccc(Cl)cc3Sc3ccc(F)cc32)CC1	-91*	-16	-28	9	-19
O=C(NC1CCCC1)C(c1ccsc1)N(C(=O)Cc1cccs1)c1cccc(F)c1 (configuration not stated)	-32*	-5	-9	5	-3
COc1cccc(CN2CCN(Cc3cccc(Oc4ccccc4)c3)CC2)c1OC	-9	-21	0	4	-59*
Cc1ccccc1NS(=O)(=O)c1ccc(OCC(=O)N2CCCCC2)cc1	-2	32*	5	4	9
C=C(C)C(=O)OCC(O)COc1ccc(C(C)(C)c2ccc(OCC(O)COC(=O)C(=C)C)cc2)cc1 (configuration not stated)	-13	71*	-3	18	66
Cn1c(-c2ccc([N+](=O)[O-])cc2)nc2ccccc21	-18	4	-12	1	18
O=C(CN(Cc1ccc(F)cc1)C(=O)CCC(=O)Nc1nccs1)NCc1ccccc1	-91*	2	-7	2	0
O=C(Cn1c(=O)ccc2cc(S(=O)(=O)N3CCCC3)ccc21)Nc1ccc(Cl)cc1	5	6	-1	0	.
O=C1CN(C(=O)Cc2ccccc2)C(c2ccc(F)cc2)c2cc(Br)ccc2N1 (configuration not stated)	-48*	2	4	2	.
N#CC1=C(N)N(c2ccccc2)C(c2cccc([N+](=O)[O-])c2)C1(C#N)C#N (configuration not stated)	-30*	1	-10	-1	18
O=C(NCCSc1c(-c2ccc(Br)cc2)[nH]c2ccccc12)c1ccc(S(=O)(=O)N2CCOCC2)cc1	-7	15	0	-1	.
Cc1ccccc1-c1nc(CN2CCC(C(=O)NCCc3ccccc3)CC2)c(C)o1	-6	-8	-4	23	.
S=C(NCCCN1CCOCC1)NN=C1c2ccccc2-c2ccccc21	.	-18	.	.	-71*
C=C1C(=O)[C@@]23[C@H](O)C[C@@H]4C(C)(C)CC[C@H](O)[C@@]4(C)[C@@H]2CC[C@@H]1[C@H]3O	28	-15	1	0	-57*
NC(=S)Cc1ccc(Cl)cc1Cl	2	-7	-7	3	-7
O=C1CCCN1c1ccc(CNS(=O)(=O)c2ccc(F)cc2)cc1	-6	0	0	14	-57*

Screening data: PubChem, National Center for Advancing Translational Sciences (NCATS)
